Data from PubChem BioAssay (Tox21).
Inconclusive results are not listed. The source made the active and inactive calls. Calls follow the shape of the dose curve; as a rule, active = well fitted inhibition curve with a large enough effect in the signal ratio in the repeat runs (not every such curve was filed as active); inconclusive = weak or mixed curves, or effect the other way; inactive = no such curve, though single readings can be large or run the other way; the % refers to the signal ratio.

biological target: Glucocorticoid receptor (Homo sapiens) (UniProt P04150); assay: qHTS assay to identify small molecule antagonists of the glucocorticoid receptor (GR) signaling pathway (AID 720692); conditions: GR-bla HeLa, beta-lactamase FRET ratio, dexamethasone-stimulated, 18 h; series mostly up to 58.5 µM; activity change, negative = inhibition: at the top concentration
Source text: U.S. Tox21 Program National Center for Advancing Translational Sciences [NCATS] NIH Chemical Genomics Center [NCGC] U.S. Environmental Protection Agency [EPA] National Institutes of Environmental Health Sciences [NIEHS] National Toxicology Program [NTP] U.S. Food and Drug Administration [FDA] Tox21 Assay Overview: The Glucocorticoid receptor (GR) is one of the members of the nuclear receptor family of ligand-dependent transcription factors. GR plays a critical role in carbohydrate, protein and lipid metabolisms and programmed cell death. CellSensor GR-bla HeLa cell line (Invitrogen) contains a beta-lactamase reporter gene under the control of the glucocorticoid response element stably integrated into HeLa cells, a cervical cancer cell line that expresses glucocorticoid receptor. The activation of the reporter gene under culture conditions can be detected by fluorescence intensity. This cell line has been used to screen the Tox21 10K compound library and to identify the compounds that inhibit the GR signaling.
Tox21 Assay Protocol Summary: The GR-bla HeLa cells were dispensed at 1500 cells/5 ul/well in 1536-well black wall/clear bottom plates using a Multidrop Combi (ThermoFisher Scientific, Waltham, MA) dispenser. After the assay plates were incubated at a 37 C/5% CO2 incubator for 4 hours, 23 nL of compounds dissolved in DMSO, positive controls or DMSO only was transferred to the assay plate by a pintool station (Kalypsys, San Diego, CA), followed by addition of 1 uL of dexamethasone (5 nM, final concentration in the well). The plates were incubated at 37 C for 18 hours. After 1 uL of LiveBLAzerTM B/G FRET substrate was added using a Flying Reagent Dispenser (Aurora Discovery, San Diego, CA), the plates were incubated at room temperature for 2 hours, and fluorescence intensity was measured by an Envision plate reader (PerkinElmer, Shelton, CT).
% is scaled to controls: 0 for no effect and ±100 for the full control effect.

Chain of Glucocorticoid receptor (Homo sapiens) (P04150 whole entry, looked up): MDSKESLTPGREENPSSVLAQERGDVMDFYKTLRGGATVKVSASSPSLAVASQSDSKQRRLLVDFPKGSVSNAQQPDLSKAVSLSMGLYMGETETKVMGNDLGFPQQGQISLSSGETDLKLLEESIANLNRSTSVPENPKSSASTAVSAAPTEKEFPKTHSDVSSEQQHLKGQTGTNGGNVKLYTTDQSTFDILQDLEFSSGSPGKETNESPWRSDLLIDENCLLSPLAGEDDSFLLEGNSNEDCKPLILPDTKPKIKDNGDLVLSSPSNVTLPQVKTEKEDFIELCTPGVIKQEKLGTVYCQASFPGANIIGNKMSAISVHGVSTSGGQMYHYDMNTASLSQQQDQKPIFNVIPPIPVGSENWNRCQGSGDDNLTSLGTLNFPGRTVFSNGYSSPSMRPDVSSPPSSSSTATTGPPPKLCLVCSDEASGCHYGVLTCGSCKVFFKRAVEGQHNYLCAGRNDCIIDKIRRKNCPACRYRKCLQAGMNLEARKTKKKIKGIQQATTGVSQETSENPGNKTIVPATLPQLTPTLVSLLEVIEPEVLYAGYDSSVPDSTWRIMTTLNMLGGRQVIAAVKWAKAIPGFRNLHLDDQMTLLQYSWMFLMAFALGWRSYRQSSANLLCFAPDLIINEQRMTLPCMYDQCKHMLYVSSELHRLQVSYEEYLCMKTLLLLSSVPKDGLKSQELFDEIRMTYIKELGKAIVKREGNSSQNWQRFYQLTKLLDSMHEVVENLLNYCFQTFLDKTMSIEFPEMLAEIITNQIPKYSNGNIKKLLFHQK

Compound	activity change, negative = inhibition	outcome
CCc1ccc(CC)cc1	2.31% [at 78.9 µM] (inactive)	
CCCCCCCCCCCCCCCCN(C)C	-19.5% [at 7.04 µM] (inactive)	
C[C@@H]1NC(=O)[C@@H](N)CNC(=O)[C@H](C2CCNC(N)=N2)NC(=O)/C(=C/NC(N)=O)NC(=O)[C@H](CNC(=O)C[C@@H](N)CCCN)NC1=O (stereo not given in full)		inactive
CCCCCC(CC)OC(=O)CCCOc1ccc(Cl)cc1Cl (stereo not given)	-10.1% (inactive)	
N=C(N)N1CCc2ccccc2C1	-5.51% (inactive)	
CC(C)OCCO	7.64% (inactive)	
CC(=O)Nc1ccc(S(=O)(=O)Nc2cc(C)on2)cc1	-12.1% (inactive)	
COC(=O)c1ccccc1Cl	-3.41% (inactive)	
O=c1c(O)c(O)c1=O	-13.5% (inactive)	
O=C(OOC(=O)c1ccccc1)c1ccccc1	-2.38% (inactive)	
O=C1c2ccccc2C(=O)N1CO	0.0959% [at 78.9 µM] (inactive)	
CCC(C)SSC(C)CC (stereo not given)	28% (inactive)	
CN1C(CCl)Nc2cc(Cl)c(S(N)(=O)=O)cc2S1(=O)=O (stereo not given)	-2.01% (inactive)	
CCN(CC)CC	0.811% [at 78.9 µM] (inactive)	
COCCCOc1cc(C[C@@H](C[C@H](N)[C@@H](O)C[C@H](C(=O)NCC(C)(C)C(N)=O)C(C)C)C(C)C)ccc1OC	-19.3% (inactive)	
Cc1cc(O)c(Cl)cc1C	10% (inactive)	
Cc1nnc(C(=O)NC(C)(C)c2nc(C(=O)NCc3ccc(F)cc3)c(O)c(=O)n2C)o1	2.69% (inactive)	
CNC(C)=O	-0.0039% (inactive)	
COc1cc(C(=O)NC2CCCNC2)cc(OC)c1OC (stereo not given)	4.34% (inactive)	
CCC(C)c1nccnc1OC (stereo not given)	10.6% (inactive)	

Compound	activity change, negative = inhibition	outcome
CN(C)CCCN(C)C	10.4% [at 7.04 µM] (inactive)	
Cc1ccc(Br)cc1	-0.947% (inactive)	
COc1cnc(NS(=O)(=O)c2ccc(N)cc2)nc1	2.09% [at 27 µM] (inactive)	
O=S(=O)(O)c1ccc(Cl)cc1	-10.6% (inactive)	
CC/C=C\CCCCCCCCCCOC(C)=O	0.753% (inactive)	
CN1CCN(C(=O)C2CCCCC2)CC1	-0.196% (inactive)	
Cc1ccc2cccnc2c1	1.73% (inactive)	
C=CCn1cc[n+](C)c1	6.39% [at 78.9 µM] (inactive)	
BrCCOc1ccccc1	-8.04% [at 78.9 µM] (inactive)	
CC(C)C(C)C	-7.98% (inactive)	
CCOCCOCCOC(C)=O	3.31% [at 78.9 µM] (inactive)	
CC/C=C/CCCCCCCCCCOC(C)=O	-0.0892% (inactive)	
CCCCCCC(O)CO (stereo not given)	2.72% (inactive)	
O=Cc1ccc(C(=O)O)cc1	0% [at 78.9 µM] (inactive)	
CCOC(=O)[C@H](CCc1ccccc1)N[C@H]1CS[C@H](c2cccs2)CN(CC(=O)O)C1=O	1.16% (inactive)	
CCCCCCCCC1CO1 (stereo not given)	-16.2% [at 78.9 µM] (inactive)	
CCNC(=O)C(C)OC(=O)Nc1ccccc1 (stereo not given)	-0.993% (inactive)	
c1coc(Cn2cccc2)c1	-1.49% (inactive)	
CC(C)(C)NCC(O)COc1cccc2c1CCC(=O)N2 (stereo not given)	15.2% [at 27 µM] (inactive)	
Cc1nc2ccc(Cl)cc2[nH]1	-4.7% (inactive)	
